Source: PubChem BioAssay
Glyco luc inh = increase of ERlucT glycosylation luciferase signal, primary screen, N-linked glycosylation inhibitor project, D54 ERlucT cells, luminescence, set 2. D54 ERlucT glycosylation luciferase reporter, 24 h; percent of 100 nM tunicamycin response. reporter increase, % at 12.5 µM. 360,000 tested, 0.23% active. AID 588692, 2011;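 active = mean luciferase reporter signal, scaled so untreated is 0 and the glycosylation-blocking control 100, at or above a set limit in every replicate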;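 also: luciferase carries N-glycosylation sites so blocking glycosylation raises the light; 0% = median of neutral control wells and 100% = median of 100 nM tunicamycin wells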
RAD52 inh = RAD52 DNA annealing inhibitors, primary screen, biochemical, FRET, single point, set 2 | AID 651710, 2012 | inhibition, % at 18.7 µM | recombinant RAD52 DNA annealing, FRET fluorescence | 360,000 tested, 0.46% active;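 active = every replicate showing at least 50% inhibition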
miR122 inh = miR-122 Renilla sensor signal increase in Huh7, primary screen, miR-122 inhibitor project, cell-based, single point, plate reader | Huh7 miR-122 Renilla luciferase sensor, 48 h; neutral wells = 0, positive control = 100 | activation (reporter increase), % at 12.5 µM | 340,000 tested, 0.3% active;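 active = mean replicate activation score at least 90 and every replicate individually at or above 90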;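 also: higher luciferase means less miR-122 activity so hits act as miR-122 inhibitors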
NRP1-CendR mod = modulators of CendR peptide binding to NRP-1, primary screen, biochemical, fluorescence polarization, uHTS. FAM-RPARPAR peptide binding to NRP-1. inhibition, % at 25 µM. 360,000 tested, 0.85% active. AID 602438, 2012;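 active = inhibition or corrected inhibition above about 18%, plus a signal ratio from 0.5 to 1.5, limit read from the data, passing the limit was not always enough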
FID counter = compounds displacing fluorescent DNA intercalator, primary screen, artefact control for HCV NS3 helicase inhibitor project, biochemical, FID fluorescence | DNA fluorescent intercalator displacement | inhibition, % at 7.9 µM | 290,000 tested, 0.17% active | AID 1845, 2009; in the data active = inhibition above about 37%;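 also: 0% = vehicle and 100% = reference compound; higher means more ethidium bromide displaced from hairpin DNA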
RAD54 branch = inhibitors of human RAD54 branch migration, primary screen, biochemical, fluorescence, single point; DNA repair and recombination protein RAD54-like (Homo sapiens), Q92698; RAD54 Holliday junction branch migration, FAM/BHQ fluorescence; inhibition, % at 10.4 µM; 360,000 tested, 0.14% active; AID 602329, 2012;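 active = mean normalized replicate activity at least 40 and at least half of replicates scoring 40 or more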;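 also: 0% = median of neutral control wells and 100% = median of positive control wells; inhibitors cause a drop in the FAM fluorescence signal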
Target sequence (Q92698 whole entry, looked up): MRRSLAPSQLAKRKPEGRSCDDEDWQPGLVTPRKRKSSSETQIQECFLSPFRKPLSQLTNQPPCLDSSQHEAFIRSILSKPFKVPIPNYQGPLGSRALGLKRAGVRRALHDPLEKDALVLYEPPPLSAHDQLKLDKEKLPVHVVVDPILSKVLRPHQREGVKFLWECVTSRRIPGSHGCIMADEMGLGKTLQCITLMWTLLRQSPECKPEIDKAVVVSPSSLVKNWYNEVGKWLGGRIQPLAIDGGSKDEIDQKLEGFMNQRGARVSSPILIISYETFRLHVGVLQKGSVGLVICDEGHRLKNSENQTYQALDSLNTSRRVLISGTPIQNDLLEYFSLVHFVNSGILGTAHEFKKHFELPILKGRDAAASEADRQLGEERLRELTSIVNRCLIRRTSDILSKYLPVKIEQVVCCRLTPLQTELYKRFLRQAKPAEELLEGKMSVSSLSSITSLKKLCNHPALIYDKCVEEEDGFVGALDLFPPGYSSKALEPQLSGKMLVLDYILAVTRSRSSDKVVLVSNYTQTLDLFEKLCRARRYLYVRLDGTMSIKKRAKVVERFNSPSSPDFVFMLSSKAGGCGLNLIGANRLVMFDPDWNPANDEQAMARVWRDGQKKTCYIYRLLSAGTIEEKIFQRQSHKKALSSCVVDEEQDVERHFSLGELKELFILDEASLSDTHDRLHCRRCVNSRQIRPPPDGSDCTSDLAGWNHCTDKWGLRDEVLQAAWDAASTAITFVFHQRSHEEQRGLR
The depositor's hits bear a star; / = no result given; ! = repeats disagree; [ ] = dose if it differs, or a comment. Hits are enriched below; roughly 1.5% of the tested compounds scored in any of these assays.

SMILES | Glyco luc inh | RAD52 inh | miR122 inh | NRP1-CendR mod | FID counter | RAD54 branch
C[C@H](CO)N1C[C@H](C)[C@@H](CN(C)C(=O)Nc2ccc(F)cc2)Oc2ccc(NS(=O)(=O)c3cn(C)cn3)cc2CC1=O | / | 1 | -1[16.7 µM] | / | / | 9
C[C@@H]1CN([C@@H](C)CO)S(=O)(=O)c2ccc(/C=C/c3ccccc3)cc2O[C@H]1CN(C)C(=O)CN1CCOCC1 | / | 6 | 24[16.7 µM] | / | / | 4
CCCOc1ccc(C2C(C(=O)OC)=CN(CCOC)C=C2C(=O)OC)cc1 | -3 | / | / | 28* | -32 | -3
CCCSc1nc2c(cnn2-c2ccccc2)c(=O)n1N | -12 | -10 | -4 | -9 | -11 | -7
COc1ccc(C2(C(=O)NC3CCCCC3)CCOCC2)cc1OC | 2 | / | 4 | 24* | 0 | 5
O=C(C[C@H]1C[C@@H]2c3cc(NS(=O)(=O)c4ccccc4)ccc3O[C@@H]2[C@@H](CO)O1)NC1CCCC1 | / | -8 | 1[16.7 µM] | / | / | 3
COC(=O)[C@H](CC(C)C)NS(=O)(=O)N[C@@H](CC(C)C)C(=O)OC | -1 | -13 | -8 | 4 | / | 5
C[C@@H]1CN([C@H](C)CO)C(=O)c2cccc(NC(=O)Nc3ccc(F)cc3)c2O[C@H]1CN(C)Cc1ccc(C(F)(F)F)cc1 | / | 16 | 165*[16.7 µM] | / | / | -2
Cc1ccc(/C=N/NC(=O)c2nnn(-c3nonc3N)c2-c2ccccc2)o1 | 3 | -4 | -3 | 0 | -24 | -4
O=C(NCCCN1CCCC(O)C1)c1cc(COc2ccc(F)cc2F)on1 (configuration not stated) | 4 | -25 | -4 | 40* | 0 | 9
CC(C)C#Cc1cnc2c(c1)C(=O)N([C@H](C)CO)C[C@H](C)[C@H](CN(C)C(=O)c1cnccn1)O2 | / | 16 | -3[16.7 µM] | / | / | 7
COc1ccc(C(=O)Nc2c(F)c(F)c(F)c(F)c2F)c(OC)c1 | -4 | / | 5 | 20* | -1 | -1
CCCC(=O)Nn1cnc2c(c1=O)C1(CCCC1)Cc1ccccc1-2 | -1 | / | -9 | 25* | 1 | -1
CC(=O)N[C@H]1CC[C@@H](CCNC(=O)C2CC2)O[C@H]1CO | / | 2 | 0[16.7 µM] | / | / | 0
Cc1ccc(-c2noc(CSc3ccccc3)n2)cc1 | -7 | / | -7 | -2 | -6 | -3
Cc1nc(N)nc(Nc2ccc(C#N)cc2)c1Br | -2 | -2 | -10 | 17* | -4 | /
O=C(C[C@H]1CC[C@@H]2[C@H](COC[C@@H](O)CN2S(=O)(=O)c2ccccc2)O1)NCc1ccc(-c2ccccc2)cc1 | / | 75* | -2[16.7 µM] | / | / | 15
Cn1c(=O)[nH]c(=O)c2c1nc(N/N=C/c1cccnc1)n2Cc1ccc(Cl)cc1 | 53* | -17 | 3 | 2 | -4 | -3
CN(C)/N=C/C=C1\CCC/C(=C\c2ccc(F)c(F)c2)C1=O | 32* | -37 | -2 | -32 | -10 | /
COc1cccc(-c2ccc(C3[C@@H]4CN(S(=O)(=O)c5ccccc5C)C[C@H]3N4)cc2)c1 (some centres not stated) | / | 73*! | / | / | / | /
Cc1ccccc1-c1cnc2c(c1)C(=O)N([C@@H](C)CO)C[C@H](C)[C@@H](CN(C)C(=O)c1ccccc1)O2 | / | / | 6[16.7 µM] | / | / | 0
Cc1ccc[n+](CC(=O)Nc2cc(C(F)(F)F)ccc2Cl)c1 | 1 | / | 4 | -1 | 4 | 1
COC(=O)c1ccc(CN2CC(=O)N3[C@@H](CO)[C@H](c4ccc(Br)cc4)[C@@H]3C2)cc1 | / | 3 | / | / | / | /
FC(F)(F)c1cccc(NC(=S)NCCc2ccccn2)c1 | -2 | / | 249* | 2 | -2 | 8
Cc1noc(C)c1NC(=O)N[C@H]1CC[C@H](CC(=O)N2CCN(C)CC2)O[C@H]1CO | / | -4 | / | / | / | 1
SMILES | Glyco luc inh | RAD52 inh | miR122 inh | NRP1-CendR mod | FID counter | RAD54 branch
C[C@H]1CN([C@@H](C)CO)C(=O)c2cccc(NC(=O)Nc3cccc4ccccc34)c2O[C@H]1CN(C)Cc1ccc(-c2ccccc2)cc1 | / | / | -2[16.7 µM] | / | / | /
O=C(c1ccncc1)N1CC2(C1)[C@H](c1ccccc1)[C@H](CO)N2C(=O)c1ccncc1 | / | -8 | / | / | / | /
S=C(NCc1ccncc1)Nc1ccc(Cl)c(Cl)c1 | -1 | / | 14 | 2 | 6 | 1
O=C(CSc1nc2ccccc2n1Cc1ccccc1Cl)N/N=C/c1ccccc1C(=O)O | -2 | -21 | -2 | 40* | -28 | /
CC(C)(C)c1ccc(NC(=S)NCc2cccs2)cc1 | -1 | / | 56 | 14 | -11 | /
CCn1cc(-c2ccnc3cc(C(=O)O)nn23)c(C)n1 | 1 | -4 | -9 | 32* | -2 | -1
Cn1c(=O)[nH]c(=O)c2c1nc(N1CCN(Cc3ccccc3)CC1)n2CCCc1ccccc1 | 37* | -7 | / | -7 | -2 | -6
C[C@@H]1CN([C@@H](C)CO)C(=O)c2cc(C3=CCCCC3)cnc2O[C@H]1CN(C)C(=O)Cc1cccnc1 | / | 4 | 0[16.7 µM] | / | / | -4
CCCc1nnc(SCc2ccc(C(=O)OC)o2)n1N | 3 | / | / | -8 | -2 | 12
Cc1ccccc1NC(=S)NC(=O)COc1ccccc1C | 3 | -14 | -7 | 22* | -22 | 1
C#CCOCCOCCOCCNc1nc(N2CCN(C(=O)Cn3cc(CCCCN)nn3)CC2)nc(N2CCN(C(=O)Cn3cc(CCCCN)nn3)CC2)n1 | 0 | 6 | / | 16 | 15 | -22
COc1ccc(C2C(C#N)=C(N)Oc3cc(O)ccc32)cc1OC (configuration not stated) | 3 | / | -6 | -12 | 2 | 8
C=CCNC(=O)/C(C#N)=C/c1c(C)nn(-c2ccc(Cl)cc2)c1Cl | 26* | -10 | / | -13 | -8 | /
CCOC(=O)CSc1nc2ccccc2c(=O)n1CC1CCC(C(=O)NCc2ccco2)CC1 (configuration not stated) | 1 | -9 | 138* | 3 | -8 | 8
C[C@@H]1CN([C@@H](C)CO)C(=O)c2cc(NC(=O)Cc3ccccc3)ccc2O[C@@H](C)CCCCO[C@@H]1CN(C)S(=O)(=O)c1ccccc1 | / | -33 | 0[16.7 µM] | / | / | 4
CC(C)NC(=O)N(C)C[C@H]1OCCCC[C@H](C)Oc2ccc(NC(=O)CCC(F)(F)F)cc2C(=O)N([C@H](C)CO)C[C@@H]1C | / | 11 | 3[16.7 µM] | / | / | -15
CCOC(=O)[C@H]1[C@H]2COc3ccc(Br)cc3[C@@H]2N2C(=O)c3cc(OC)c(OC)cc3NC(=O)[C@@]12C | 31* | -12 | -2 | 1 | / | 3
